Drawing on PubChem BioAssay AID624330 (Southern Research Specialized Biocontainment Screening …, 2012), this text covers inhibition for 99 compounds.

Among all 340,000 compounds or so, about 2,100 (0.62%) were called active.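 How the source made its calls: active means first-screen hits whose inhibition reached a set limit at any dose in the follow-up dose series; inconclusive means inhibition above the set first-screen limit but never retested; inactive means the rest.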 The list is a sample of the results. Potency and affinity values are given separately.

The target in this assay is Rac GTPase-activating protein 1 (Homo sapiens) (UniProt Q9H0H5). The experiment in a line: blockers of MgcRacGAP-driven Rac1 GTP hydrolysis – biochemical, ADP Hunter fluorescence, primary and confirmatory, confirmation (AID 624330).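 Further: fluorescence reports GDP produced by GAP-driven GTP hydrolysis.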 The conditions noted are these: MgcRacGAP-stimulated Rac1 GTP hydrolysis, at 30 µM, stronger effect = higher value, GST-tagged Rac1 F28L mutant substrate.
Rac GTPase-activating protein 1 (Homo sapiens), sequence (Q9H0H5 whole entry, looked up): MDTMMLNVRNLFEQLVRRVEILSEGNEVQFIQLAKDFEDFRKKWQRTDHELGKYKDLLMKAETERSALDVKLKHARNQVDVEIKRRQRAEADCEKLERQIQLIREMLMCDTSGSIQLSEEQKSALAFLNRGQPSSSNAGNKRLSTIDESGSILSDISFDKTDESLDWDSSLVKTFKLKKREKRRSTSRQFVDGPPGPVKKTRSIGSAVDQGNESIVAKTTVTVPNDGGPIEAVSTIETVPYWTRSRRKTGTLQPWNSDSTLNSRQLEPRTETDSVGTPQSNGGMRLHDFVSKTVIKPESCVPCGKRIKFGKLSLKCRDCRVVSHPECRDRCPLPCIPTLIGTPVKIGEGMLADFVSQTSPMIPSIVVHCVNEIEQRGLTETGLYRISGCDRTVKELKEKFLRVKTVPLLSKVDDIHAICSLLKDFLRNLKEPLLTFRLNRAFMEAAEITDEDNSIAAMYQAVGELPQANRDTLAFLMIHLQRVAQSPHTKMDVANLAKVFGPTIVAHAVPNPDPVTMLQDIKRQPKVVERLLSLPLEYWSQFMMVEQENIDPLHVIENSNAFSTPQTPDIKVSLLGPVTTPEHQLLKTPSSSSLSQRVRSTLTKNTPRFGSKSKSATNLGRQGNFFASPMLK
The term inhibition denotes the relative decrease from the control value, in per cent. For `N#CC(C#N)=C1C=CC=CN1/C(=C\c1ccccc1Cl)C(=O)c1ccccc1`, the inhibition was 17.8% (inactive).

Take `COc1ccc(C(=O)/C(=C\c2ccco2)N2C=CC=CC2=C(C#N)C#N)cc1`: the inhibition is 4.05% (inactive).

With `N#CC(C#N)=C1C=CC=CN1/C(=C\c1ccco1)C(=O)c1ccc(-c2ccccc2)cc1`, the inhibition is 15.6% (inactive). The figure for `N#CC(C#N)=C1C=CC=CN1/C(=C\c1ccco1)C(=O)c1ccccc1` is 16.7% (inactive); for `CCCCN(C(=O)c1cc(CN2C(=O)c3ccccc3C2=O)ccc1OC)c1c(N)n(CC(C)C)c(=O)[nH]c1=O` it is 3.78% (inactive). Next, `O=C(Nc1cccc(Cl)c1Cl)C1CCN(c2ncccn2)CC1`: 7.84% (inactive). The figure for `CCOC(=O)C(Cc1ccccc1)C(=O)Nc1ccc(NC(=O)C(Cc2ccccc2)C(=O)OCC)cc1` (centres undefined) is 4.48% (inactive); for `NC(=O)c1ccc(NC(=O)CSC(=O)c2ccccc2)cc1` it is 8.91% (inactive). On to `CC(=O)c1cccc(NC(=O)CSC(=O)c2ccccc2)c1`, for which the inhibition is 7.67% (inactive). For the compound `CCN(CC)c1ccc(NC(=S)NC(=O)C2CCC2)cc1`, the inhibition was 18% (inactive). The figure for `CCN(CC)c1ccc(/C=N/NC(=O)Nc2ccccc2)cc1` is 28.4% (inactive); for `CCOC(=O)C(Cc1ccccc1)C(=O)Nc1cccc(C)c1` (centres undefined) it is 1.33% (inactive); for `CCN(CC)c1ccc(NC(=O)Nc2ccc(C(C)=O)cc2)cc1` it is 10.2% (inactive). As to `CCCCc1ccc(NC(=O)C2CCCC2)cc1`, the inhibition is -0.66% (inactive). Turning to `COC(=O)c1cc(OC)c(OC)cc1NC(=O)CCCCCN1C(=O)CCC1=O`, the inhibition is 5.93% (inactive).

As to `COc1ccc(CCC(=O)Nc2ccc(Cn3ccnc3)cc2)cc1`, the inhibition was 6.46% (inactive).

Regarding `Cn1c(CCc2ccccc2)n[nH]c1=S`, the inhibition is 4.25% (inactive). Next, `C=CCOCCN(CC)CC`: 6.71% (inactive); `CC#CCCCC(=O)Nc1ccccc1C(=O)O`: 6.9% (inactive). On to `CCCn1c(SCCc2ccccc2)nc2c1c(=O)[nH]c(=O)n2C`, for which the inhibition was -2.73% (inactive).

For `CCOc1ccc(NC(=O)COc2ccc(-n3cnnn3)cc2)cc1`, the inhibition was 6.31% (inactive). As for `COC(=O)Cc1ccc(NC(=O)c2ccc(Br)o2)cc1`, the inhibition was 18.8% (inactive).

With `CCOC(=O)c1ccc(NC(=O)COc2ccc(-n3cnnn3)cc2)cc1`, the inhibition is 11.5% (inactive).

Consider `CCN(CC)c1ccc(/C=N/NC(=O)c2ccc(Br)o2)cc1`, for which the inhibition is 14.9% (inactive). As for `COc1cccc(C(=O)NCCS(=O)(=O)N2CCC3(CC2)OCCO3)c1`, the inhibition is 6.03% (inactive).

Consider `CC(=O)CC(=O)Nc1cccc2c1CCCC2`, for which the inhibition was 5.33% (inactive). `COC(=O)c1ccc(NCc2cc(O)ccc2O)cc1O`: the inhibition was 27% (inactive). With `COC(=O)c1cc(CNC(=O)c2ccc(O)c(Cl)c2)ccc1OC`, the inhibition is 2.78% (inactive). Next, `CNS(=O)(=O)c1ccc(C(=O)NCC(=O)NCC2COc3ccccc3O2)cc1` (centres undefined): 3.68% (inactive); `O=C(Nc1ccccc1N1CCCC1)C1CCN(S(=O)(=O)c2ccccc2)CC1`: 2.86% (inactive); `CC(C)OCCCNC(=O)CN1C(=O)/C(=C/c2ccccc2)Sc2ccccc21`: -14.8% (inactive).

With `Cc1ccc(-c2cc(C(=O)N(C)Cc3cnn(C)c3C)c3cc(Br)ccc3n2)cc1`, the inhibition is 7.31% (inactive).

With `O=C1C(Cl)=C(Nc2ccc(O)cc2)C(=O)c2ccccc21`, the inhibition was 27.1% (inactive). Take `Cc1ccc(S(=O)(=O)Nc2ccc(N=Nc3ccc(O)cc3)cc2)cc1`: the inhibition was 21.7% (inactive). Consider `O=C1C(O)=C(O)C(=O)c2ccccc21`, for which the inhibition was -6.63% (inactive). Next, `Cc1ccc(S(=O)(=O)/N=C2\C=C(NS(=O)(=O)c3ccccc3)C(=O)c3ccccc32)cc1`: 2.77% (inactive); `O[C@H]1C[C@H](c2ccccc2)N(Cc2cccs2)C[C@@H]1n1cc(-c2ccc(F)cc2)nn1`: 7.08% (inactive). The figure for `Cc1[nH]c(=O)[nH]c(=O)c1S(=O)(=O)N1CCCC(C(=O)NCc2ccco2)C1` (centres undefined) is 4.98% (inactive); for `COc1cc(OC)cc(C(=O)Oc2ccc(/C=N/Nc3nc4ccccc4s3)cc2OC)c1` it is 12.4% (inactive); for `COc1cc(/C=N/Nc2nc3ccccc3s2)ccc1OC(=O)c1ccccc1F` it is 4.55% (inactive). Take `Brc1csc(/C=N/Nc2nc3ccccc3s2)c1`: the inhibition is 8.54% (inactive). The figure for `COc1cc(/C=N/Nc2nc3ccccc3s2)cc([N+](=O)[O-])c1O` is 8.67% (inactive). On to `Oc1ccccc1C=NNc1nc2ccccc2s1`, for which the inhibition was 4.1% (inactive). On to `COc1ccc(C=NNc2nc3ccccc3s2)cc1`, for which the inhibition is 2.73% (inactive). On to `COc1ccc(OC)c(C(=O)COC(=O)c2ccc(C)o2)c1`, for which the inhibition is 13% (inactive). In the case of `Cc1ccc2c(c1)C1CC(C)(O2)N(c2cccc(C(=O)NC3CCN(Cc4ccccc4)CC3)c2)C(=O)N1` (centres undefined), the inhibition is 3.74% (inactive).

In the case of `O=C(CSc1ncnc2sc3c(c12)CCCC3)NC1CCS(=O)(=O)C1` (centres undefined), the inhibition is 12.7% (inactive).

Turning to `CCN(CC(=O)Nc1ccc(S(=O)(=O)N2CCCC2)cc1)Cc1ccccc1`, the inhibition was 1.79% (inactive). In the case of `Cc1ccc(C)c(-n2cc(CNCCc3cnccn3)c(-c3ccccc3)n2)c1`, the inhibition is 12.1% (inactive). The figure for `Cc1cc(OC(C)C(=O)NCc2ccccn2)c2c(C)cc(=O)oc2c1` (centres undefined) is 0.55% (inactive). With `CC(=O)Nc1ccc2ccc3cccc4ccc1c2c34`, the inhibition is 6.5% (inactive). As to `CC(=O)Nc1cccc2ccc(O)cc12`, the inhibition is -6.95% (inactive). Consider `COc1ccc(-c2ncc3ccccn23)cc1`, for which the inhibition is 14.9% (inactive). `c1ccc(-c2ncc3ccccn23)cc1`: the inhibition was 12% (inactive). The figure for `Fc1ccc(-c2ncc3ccccn23)cc1` is -4.81% (inactive); for `Brc1ccc(-c2ncc3ccccn23)cc1` it is 14.6% (inactive). Next, `Clc1ccc(-c2ncc3ccccn23)cc1`: 6.65% (inactive); `COc1cc(OC)cc(-c2ncc3ccccn23)c1`: 29.5% (inactive); `CCN(CC)C(=O)[C@H]1CC(CC(=O)NC(C)(C)C)C(=O)N2CCc3c([nH]c4ccccc34)[C@]12C` (some centres undefined): 6.38% (inactive). Regarding `O=C(Nc1ccon1)Nc1ccc(Cl)cc1Cl`, the inhibition was 2.26% (inactive). The figure for `Cc1ccc(-c2nc3ncccc3o2)cc1NC(=O)CC(C)C` is 4.77% (inactive); for `CC(NC(=O)NC1CCCCC1)C(c1cccs1)N1CCN(C)CC1` (centres undefined) it is 1.37% (inactive); for `COc1ccc(CNC(=O)Cn2cc([N+](=O)[O-])nc2C)cc1` it is 2.29% (inactive). In the case of `O=C(CN1C(=O)C2CCCCC2C1=O)N1CCN(c2ncccn2)CC1` (centres undefined), the inhibition was 5.06% (inactive). `O=C(O)CCC(=O)N1CCN(c2ncccn2)CC1`: the inhibition is 1.98% (inactive). Next, `COc1ccc2c(C)cc(=O)sc2c1`: 5.61% (inactive); `O=C(Nc1cccc(NC(=O)c2ccccc2)n1)c1ccccc1`: 8.99% (inactive); `Cc1cc(NC(=O)CN2CCCC(C)C2)no1` (centres undefined): 20.7% (inactive). The figure for `Cc1cc(NC(=O)CN2CCCCC2)no1` is 22.2% (inactive).

In the case of `CCN1CCN(CC(=O)Nc2cc(C)on2)CC1`, the inhibition was 29.4% (inactive). As for `CC1CCN(CC(=O)Nc2ccc(S(=O)(=O)N3CCC(C)CC3)cc2)CC1`, the inhibition is 23% (inactive). With `Cc1cc(NC(=O)CN2CCCCCCC2)no1`, the inhibition was 18% (inactive). Turning to `O=C(CN1CCCCC1)Nc1ccc(S(=O)(=O)NC2CCCCC2)cc1`, the inhibition was 5.84% (inactive).

`COc1ccc(S(=O)(=O)N2CCOCC2)cc1C(=O)N(C)CCOc1ccc(Cl)cc1`: the inhibition was 6.35% (inactive).

Take `O=C1C2C3C=CC(O3)C2C(=O)N1Cc1ccncc1` (centres undefined): the inhibition was 1.25% (inactive). Next, `CN(CC1COc2ccccc2O1)C(=O)c1ccc(Cl)c(S(=O)(=O)N2CCCCCC2)c1` (centres undefined): 7.88% (inactive); `Nc1ccc(Nc2nc(-c3cc4ccccc4oc3=O)cs2)cc1`: 47.4% (inactive); `CC(=O)Nc1ccc(Nc2nc(-c3cc4ccccc4oc3=O)cs2)cc1`: 4.39% (inactive). Next, `COc1ccc(-c2csc(Nc3ccc(S(N)(=O)=O)cc3)n2)cc1`: 15.2% (inactive). With `NS(=O)(=O)c1ccc(Nc2nc(-c3ccc4ccccc4c3)cs2)cc1`, the inhibition is -0.69% (inactive). For `CC(=O)Nc1ccc(-c2csc(Nc3ccc(S(N)(=O)=O)cc3)n2)cc1`, the inhibition is -2.9% (inactive). Next, `COc1ccc(-c2csc(Nc3ccc(S(=O)(=O)Nc4cc(C)on4)cc3)n2)cc1`: 11.9% (inactive). Next, `Cc1cc(NS(=O)(=O)c2ccc(Nc3nc(-c4ccc(C)c(C)c4)cs3)cc2)no1`: 12.2% (inactive); `Oc1ccc(-c2csc(Nc3ccc4c(c3)OCO4)n2)c(O)c1`: 10.8% (inactive). In the case of `Cc1cc(=O)[nH]c(N/N=C/c2c(C)nn(-c3ccccc3)c2Cl)n1`, the inhibition is 0.59% (inactive). For `CN=c1scc(-c2ccc(Cl)cc2)n1C`, the inhibition is 3.57% (inactive).

`CC(C(=O)OCC(=O)N1CCCCC1)N1C(=O)c2ccccc2C1=O` (centres undefined): the inhibition was 2.6% (inactive). The figure for `CC1CCN(S(=O)(=O)c2cn(CC(=O)N3CCN(C)CC3)c(=O)c3ccccc23)CC1` is -14% (inactive); for `O=C(CSc1ccc(-c2cccc([N+](=O)[O-])c2)nn1)N1CCCCC1` it is 9.68% (inactive); for `CC(C)(C)S(=O)(=O)N1C[C@H]2CC/C=C\C/C(c3ccccc3)=C\2[C@@H]1CCO` it is 2.11% (inactive).

Consider `CC(C)c1ccc(NC(=O)COC(=O)C2CCCCC2)cc1`, for which the inhibition was 1.49% (inactive).

As to `O=C(NC1CCN(C(=O)N2c3ccccc3Sc3ccccc32)CC1)c1ccco1`, the inhibition is 1.56% (inactive). In the case of `O=C(NC1CCN(C(=O)N2c3ccccc3Sc3ccccc32)CC1)c1ccccc1Cl`, the inhibition is 23.6% (inactive). The figure for `CC1C(=O)C(C)C(c2cc(Cl)ccc2O)NC1c1cc(Cl)ccc1O` (centres undefined) is 6.05% (inactive); for `CCC[C@H]1CN(c2ccccc2)C(=O)[C@@H]1CC(=O)Nc1ccc(Br)cc1` it is 13.1% (inactive). The figure for `COc1ccccc1-n1c(=O)c2c3c(sc2n2c(SC)nnc12)CCC3` is 11.3% (inactive); for `CCSc1nnc2n(-c3ccc(OC)cc3)c(=O)c3c4c(sc3n12)CCCC4` it is -3.51% (inactive). The figure for `COc1ccccc1-n1c(=O)c2c3c(sc2n2c(SC(C)C)nnc12)CCC3` is 14.9% (inactive); for `COC(=O)CSc1nnc2n(-c3ccc(OC)cc3)c(=O)c3c4c(sc3n12)CCCCC4` it is 7.39% (inactive).
